Source: PubChem BioAssay AID602197 (NMMLSC, 2012)
This is one part of the list. The source made the active and inactive calls. Rule as the data show it: active = response above about 24%; inactive = the rest.

Assay: yeast V-ATPase proton pumping modulators, confirmation, S. cerevisiae, pH-sensitive GFP, second cherry-pick (AID 602197);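 also: plate controls were vehicle wells for no effect and positive control wells for full effect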
Details: S. cerevisiae pHLuorin cytosolic pH, V-ATPase proton transport; at 10 µM; stronger effect = higher value

response, inactive:
COC(=O)c1cc(Oc2ccc(S(=O)(=O)N3CCOCC3)cc2[N+](=O)[O-])cc(C(=O)OC)c1 0.18%
CCCc1nnc(NC(=O)c2cc(OC)cc(OC)c2)s1 -0.87%
CCOC(=O)CNC(=O)CSc1nnc(COc2ccc(Cl)cc2)n1CC -1.08%
COc1ccc(N2CCN(C(=O)/C(C#N)=C/c3ccccc3)CC2)cc1 -3.48%
O=C(O/N=C(/c1ccccc1)c1ccncc1)c1ccccc1[N+](=O)[O-] 4.81%
N#C/C(C(=O)N1CCOCC1)=C1/SC(Cc2ccc(F)cc2)C(=O)N1c1ccccc1 (stereo not drawn) 5.79%
COc1ccc(C(=O)N(Cc2ccccc2)c2ccc(C)cc2)cc1S(=O)(=O)N1CCOCC1 -6.57%
Cc1cc(OC(=O)c2ccccc2)c([N+](=O)[O-])c(=O)[nH]1 1.38%
O=S1(=O)C=C(SCCN2CCCC2)c2ccccc21 -0.88%
O=S(=O)(c1ccc(-c2ccno2)s1)N1CCCCC1 -6.9%
Cc1cc(CO)nn1-c1ccc([N+](=O)[O-])cc1 2.63%
CCC(=O)c1ccc(OCC(=O)Nc2ccc(N3CCCCC3)cc2)cc1 -1.55%
Cc1cc(=O)c2ccc(NC(=O)c3ccccc3)cc2[nH]1 -0.97%
O=C1c2ccccc2C(=O)N1CCCCCCN1C(=O)c2ccccc2C1=O 2.04%
C/C=C/C(=O)OCc1csc(CC(=O)Nc2ccccc2C)n1 -3.22%
CCOc1ccc(CCNC(=O)C2=C(C)C(=O)OC23CCC(C)CC3)cc1OCC (stereo not drawn) 5.21%
Cc1ccc(C(=O)Nc2nc3ccc(Cl)cc3s2)o1 -0.02%
Cc1ccnc(SCC(=O)Nc2cccc(S(=O)(=O)N3CCOCC3)c2)n1 0.72%
Cc1ccc2nc(-c3ccncc3)cc(C(=O)Nc3ccc(OC(F)F)cc3)c2c1 2.3%
COc1ccccc1CNC(=O)COC(=O)c1sc(C)nc1C 1.62%
CCOC(=O)COc1cc(O)c2c(=O)cc(-c3ccccc3)oc2c1 -3.04%
O=C(COc1cc2oc(=O)c3c(c2cc1Cl)CCC3)NCCCN1CCOCC1 2.9%

response, active:
CC1=NOC(=O)/C1=C\c1ccccc1 30.5%
